Assay results published in PubChem BioAssay (Tox21).
“And” between values parts separate entries of the source, which are not always exact repeats. Identical values can stand only once. Where a structure was tested more than once in an assay, its records may differ in their call. The source made the active and inactive calls. Unless noted, calls follow the shape of the dose curve; as a rule, active = well fitted curve in the direction sought with a large enough effect in the repeat runs; inconclusive = weak or mixed curves; inactive = no such curve, though single readings can be large; an effect the other way counts as inactive or inconclusive.

Columns and labels:
[1] = qHTS assay to identify small molecule antagonists of the thyroid receptor (TR) signaling pathway - cell viability counter screen (AID 743064); also: nearly all actives have a fitted effect of over 50% in size; also: potency is read from the fitted curve at half-maximal effect
Method in brief: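 GH3.TRE-Luc rat pituitary cells carrying a TRE-luciferase reporter were treated with compound plus 1 nM T3 (final) for 23.5 h at 37 °C. Viability was then read in the same wells by CellTiter-Fluor fluorescence after a further 30 min.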

[2] = system: thyroid hormone receptor (rat, GH3 cells); assay: qHTS assay to identify small molecule agonists of the thyroid receptor (TR) signaling pathway (AID 743066; calls by dose curve)
[3] = molecular target: Estrogen receptor (Homo sapiens) (UniProt P03372); assay: qHTS assay to identify small molecule antagonists of the estrogen receptor alpha (ER-alpha) signaling pathway (AID 743069; active = well fitted curve in the direction sought with a large enough effect in the signal ratio in the repeat runs, not every such curve was filed as active; inconclusive = weak or mixed curves, or effect the other way; inactive = no such curve, though single readings can be large or run the other way; the % refers to the signal ratio; also: potency is read from the fitted curve at half-maximal effect)
Estrogen receptor (Homo sapiens), sequence (P03372 whole entry, looked up): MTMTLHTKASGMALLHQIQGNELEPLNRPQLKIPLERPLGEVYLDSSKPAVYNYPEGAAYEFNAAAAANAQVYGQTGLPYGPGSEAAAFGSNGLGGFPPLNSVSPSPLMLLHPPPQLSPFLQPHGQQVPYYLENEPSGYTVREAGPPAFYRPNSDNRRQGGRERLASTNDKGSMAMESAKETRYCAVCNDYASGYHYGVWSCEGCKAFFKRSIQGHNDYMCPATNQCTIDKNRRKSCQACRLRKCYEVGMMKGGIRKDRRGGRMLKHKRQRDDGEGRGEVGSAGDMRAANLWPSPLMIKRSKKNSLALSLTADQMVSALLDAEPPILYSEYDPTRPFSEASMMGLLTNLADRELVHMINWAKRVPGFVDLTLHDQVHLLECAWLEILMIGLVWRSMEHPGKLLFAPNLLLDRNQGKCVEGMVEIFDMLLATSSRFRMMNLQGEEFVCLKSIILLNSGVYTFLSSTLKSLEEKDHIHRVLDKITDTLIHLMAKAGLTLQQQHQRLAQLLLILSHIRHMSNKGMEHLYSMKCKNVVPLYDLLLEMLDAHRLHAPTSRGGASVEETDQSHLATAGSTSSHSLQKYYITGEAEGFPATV
Method in brief: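 ER-alpha-UAS-bla GripTite HEK293 line; 2% charcoal-stripped FBS overnight; plated, 4 hr 37C/5% CO2; cpd in DMSO + 17beta-estradiol, 18 hr 37C; LiveBLAzer B/G FRET substrate 2 hr RT; fluorescence intensity.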

[4] = qHTS assay to identify small molecule antagonists of the estrogen receptor alpha (ER-alpha) signaling pathway - cell viability counter screen (AID 743074; calls by dose curve;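 also: HEK293 cells carrying ER-alpha-UAS-bla reporter stimulated with 17beta-estradiol; nearly all actives have a fitted effect of over 45% in size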)
[5] = molecular target: Estrogen receptor (Homo sapiens) (UniProt P03372); assay: qHTS assay to identify small molecule agonists of the estrogen receptor alpha (ER-alpha) signaling pathway (AID 743075; calls by dose curve;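 also: HEK293 GripTite cells with ER-alpha and UAS-driven beta-lactamase reporter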; also: potency is read from the fitted curve at half-maximal effect)
[6] = molecular target: Estrogen receptor (Homo sapiens) (UniProt P03372); assay: qHTS assay to identify small molecule agonists of the estrogen receptor alpha (ER-alpha) signaling pathway using the BG1 cell line (AID 743079); also: nearly all actives have a fitted effect of over 20% in size; also: potency is read from the fitted curve at half-maximal effect
[7] = qHTS assay to identify small molecule antagonists of the estrogen receptor alpha (ER-alpha) signaling pathway using the BG1 cell line (AID 743080; calls by dose curve;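 also: BG1 cells stimulated with 17beta-estradiol alongside compound; series mostly up to about 70 µM; nearly all actives have a fitted effect of over 25% in size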)
Method in brief: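 Luciferase inhibition measured with ONE-Glo after 30 min at RT in BG1Luc4E2 cells given test compounds and 17beta-estradiol for 21.5 h at 37 C; CellTiter-Fluor viability read in the same wells beforehand.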

[8] = qHTS assay to identify small molecule antagonists of the estrogen receptor alpha (ER-alpha) signaling pathway using the BG1 cell line - cell viability counter screen (AID 743081);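 also: compound given together with 17beta-estradiol as the ER stimulus; series mostly up to about 70 µM; nearly all actives have a fitted effect of over 45% in size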
Aromatase (Homo sapiens) = Aromatase (Homo sapiens) (UniProt P11511); assay: qHTS assay to identify aromatase inhibitors (AID 743083); also: nearly all actives have a fitted effect of over 55% in size; also: potency is read from the fitted curve at half-maximal effect
Aromatase (Homo sapiens), sequence (P11511 whole entry, looked up): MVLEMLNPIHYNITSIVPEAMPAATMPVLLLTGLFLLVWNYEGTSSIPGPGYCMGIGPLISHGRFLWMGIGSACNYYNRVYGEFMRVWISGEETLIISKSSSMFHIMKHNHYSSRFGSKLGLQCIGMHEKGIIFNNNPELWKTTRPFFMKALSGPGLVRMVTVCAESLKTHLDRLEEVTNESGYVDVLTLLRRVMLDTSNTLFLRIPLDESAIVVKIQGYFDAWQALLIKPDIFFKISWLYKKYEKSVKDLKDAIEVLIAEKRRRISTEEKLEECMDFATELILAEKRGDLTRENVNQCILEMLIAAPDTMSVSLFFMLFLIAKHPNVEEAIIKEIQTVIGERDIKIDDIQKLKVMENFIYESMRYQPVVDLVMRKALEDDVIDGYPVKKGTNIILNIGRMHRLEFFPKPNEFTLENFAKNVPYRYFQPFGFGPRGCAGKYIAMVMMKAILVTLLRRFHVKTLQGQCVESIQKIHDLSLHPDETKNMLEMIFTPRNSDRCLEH

[9] = qHTS assay to identify aromatase inhibitors - cell viability counter screen (AID 743084);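 also: cells stimulated with testosterone during compound exposure; nearly all actives have a fitted effect of over 55% in size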; also: potency is read from the fitted curve at half-maximal effect
[10] = molecular target: Aryl hydrocarbon receptor (Homo sapiens) (UniProt P35869); assay: qHTS assay to identify small molecule that activate the aryl hydrocarbon receptor (AhR) signaling pathway (AID 743085);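 also: HG2L7.5c1 human HepG2 liver cells with stably integrated DRE-driven firefly reporter; series mostly up to about 70 µM; nearly all actives have a fitted effect of over 15% in size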
Aryl hydrocarbon receptor (Homo sapiens), sequence (P35869 whole entry, looked up): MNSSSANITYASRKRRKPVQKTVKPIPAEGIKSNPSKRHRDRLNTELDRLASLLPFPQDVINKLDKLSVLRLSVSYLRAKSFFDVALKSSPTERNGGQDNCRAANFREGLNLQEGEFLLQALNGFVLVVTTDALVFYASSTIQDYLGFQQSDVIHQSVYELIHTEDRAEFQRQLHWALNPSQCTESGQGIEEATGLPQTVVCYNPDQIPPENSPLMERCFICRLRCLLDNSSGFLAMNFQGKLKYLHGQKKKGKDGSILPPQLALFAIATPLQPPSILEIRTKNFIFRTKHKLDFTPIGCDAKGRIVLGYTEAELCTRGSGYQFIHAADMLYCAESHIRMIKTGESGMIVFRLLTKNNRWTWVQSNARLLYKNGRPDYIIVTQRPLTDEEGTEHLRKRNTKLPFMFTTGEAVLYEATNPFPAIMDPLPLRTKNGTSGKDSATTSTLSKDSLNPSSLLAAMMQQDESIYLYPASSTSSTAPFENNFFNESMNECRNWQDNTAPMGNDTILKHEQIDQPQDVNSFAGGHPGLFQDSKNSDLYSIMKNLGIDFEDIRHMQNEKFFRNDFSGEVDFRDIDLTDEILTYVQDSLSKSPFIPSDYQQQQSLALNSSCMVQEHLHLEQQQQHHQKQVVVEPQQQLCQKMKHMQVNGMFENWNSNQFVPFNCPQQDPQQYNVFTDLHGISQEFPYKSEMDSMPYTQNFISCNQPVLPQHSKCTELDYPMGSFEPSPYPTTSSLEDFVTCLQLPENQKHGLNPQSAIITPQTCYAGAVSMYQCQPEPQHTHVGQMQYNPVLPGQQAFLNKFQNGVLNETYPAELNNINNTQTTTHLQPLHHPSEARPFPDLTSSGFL
Method in brief: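 HepG2 cells (HG2L7.5c1) stably carrying a firefly luciferase reporter driven by 20 dioxin responsive elements were exposed to compound for 24 h at 37C after a 5 h settling period; luminescence rise (ONE-Glo) indicated activation.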

[11] = qHTS assay to identify small molecule that activate the aryl hydrocarbon receptor (AhR) signaling pathway - cell viability counter screen (AID 743086);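 also: HepG2 liver cells carrying the AhR DRE luciferase reporter; series mostly up to about 70 µM; nearly all actives have a fitted effect of over 45% in size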
Method in brief: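 Cytotoxicity counter screen: CellTiter-Fluor signal (30 min, 37 C) in 4000 HepG2 cells/well carrying the DRE-luciferase reporter, following 24 h compound exposure at 37 C.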

[12] = molecular target: Peroxisome proliferator-activated receptor gamma (Homo sapiens) (UniProt P37231); assay: qHTS assay to identify small molecule agonists of the peroxisome proliferator-activated receptor gamma (PPARg) signaling pathway (AID 743094; active = well fitted activation curve with a large enough effect in the signal ratio in the repeat runs, not every such curve was filed as active; inconclusive = weak or mixed curves, or effect the other way; inactive = no such curve, though single readings can be large or run the other way; the % refers to the signal ratio)
Peroxisome proliferator-activated receptor gamma (Homo sapiens), sequence (P37231 whole entry, looked up): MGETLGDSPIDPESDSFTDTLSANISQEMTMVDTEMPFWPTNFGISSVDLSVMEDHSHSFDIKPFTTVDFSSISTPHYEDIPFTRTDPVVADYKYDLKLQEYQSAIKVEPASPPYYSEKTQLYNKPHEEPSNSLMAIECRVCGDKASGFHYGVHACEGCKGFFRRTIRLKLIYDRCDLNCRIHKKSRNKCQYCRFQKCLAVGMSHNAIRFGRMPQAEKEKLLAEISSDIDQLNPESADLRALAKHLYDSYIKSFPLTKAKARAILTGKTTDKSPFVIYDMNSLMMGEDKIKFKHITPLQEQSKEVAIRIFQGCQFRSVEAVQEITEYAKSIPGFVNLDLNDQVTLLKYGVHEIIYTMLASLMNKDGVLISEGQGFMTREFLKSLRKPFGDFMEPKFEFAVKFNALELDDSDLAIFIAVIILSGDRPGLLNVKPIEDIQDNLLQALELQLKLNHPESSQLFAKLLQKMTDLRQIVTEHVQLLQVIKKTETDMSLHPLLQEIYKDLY
Method in brief: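 Stably transfected HEK293H cells (GeneBLAzer PPARg UAS-bla) were incubated with test substances for 17 h at 37C after a 5 h pre-incubation; beta-lactamase activity was then detected by FRET substrate fluorescence.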

[13] = qHTS assay for small molecule agonists of the antioxidant response element (ARE) signaling pathway - cell viability counter screen (AID 743203; calls by dose curve; also: nearly all actives have a fitted effect of over 55% in size)
Method in brief: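 Cells (ARE-bla HepG2, 2,000/well) receive DMSO-dissolved compounds after a 5 hrs rest. Plates incubate 16 hrs at 37C/5% CO2. CellTiter-Glo luminescence is then recorded after 30 min at room temperature.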

[14] = qHTS assay for small molecule activators of the heat shock response signaling pathway - cell viability counter screen (AID 743209); also: nearly all actives have a fitted effect of over 50% in size; also: potency is read from the fitted curve at half-maximal effect
Method in brief: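 Quantitative HTS format, Tox21 10K library. HeLa cells carrying an HSE-driven beta-lactamase reporter were treated 5 h at 37 C, then assessed for viability by CellTiter-Glo luminescence.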

[15] = qHTS assay for small molecule activators of the heat shock response signaling pathway (AID 743210; active = well fitted activation curve with a large enough effect in the signal ratio in the repeat runs, with a control signal flat, not every such curve was filed as active; inconclusive = weak or mixed curves; the % refers to the signal ratio;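 also: HeLa cells with beta-lactamase reporter driven by heat shock elements; series mostly up to about 63 µM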)
Method in brief: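 HeLa HSE-bla cells, overnight plating; cpd in DMSO 5 h, 37 C; LiveBLAzer B/G FRET substrate 2.5 h RT; fluorescence intensity read.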

[16] = molecular target: Peroxisome proliferator-activated receptor gamma (Homo sapiens) (UniProt P37231); assay: qHTS assay to identify small molecule antagonists of the peroxisome proliferator-activated receptor gamma (PPARg) signaling pathway (AID 743191; calls by dose curve; also: series mostly up to about 63 µM; nearly all actives have a fitted effect of over 30% in size)
Method in brief: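 Beta-lactamase reporter under UAS control in HEK293H PPARg-bla cells; compound treatment 17 h at 37C. Read-out: fluorescence intensity after 1 h room-temperature incubation with LiveBLAzer B/G FRET substrate.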

[17] = qHTS assay to identify small molecule antagonists of the peroxisome proliferator-activated receptor gamma (PPARg) signaling pathway - cell viability counter screen (AID 743194); also: nearly all actives have a fitted effect of over 55% in size
Method in brief: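 Viability was measured as CellTiter-Glo luminescence in GeneBLAzer PPARg UAS-bla HEK293H cells. These cells had been exposed 17 h at 37 C to compounds together with rosiglitazone at 50 nM final, with the beta-lactamase readout taken in the same wells.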

[18] = qHTS assay for small molecule agonists of the antioxidant response element (ARE) signaling pathway (AID 743202; active = well fitted activation curve with a large enough effect in the signal ratio in the repeat runs, not every such curve was filed as active; inconclusive = weak or mixed curves, or effect the other way; inactive = no such curve, though single readings can be large or run the other way; the % refers to the signal ratio)
Method in brief: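 Quantitative high-throughput format in HepG2 cells bearing an integrated ARE-beta-lactamase reporter. Compound exposure lasted 16 h at 37 C, and fluorescence was read 2 h after adding LiveBLAzer B/G substrate at room temperature.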

[19] = qHTS assay to identify small molecule antagonists of the thyroid receptor (TR) signaling pathway (AID 743065); also: nearly all actives have a fitted effect of over 55% in size; also: potency is read from the fitted curve at half-maximal effect
Method in brief: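 Antagonism measured as loss of luciferase signal in GH3 cells stably carrying a TRE-luciferase reporter, co-treated with compound and T3 (1 nM final) for 23.5 h at 37 C. Viability was read in the same well by CellTiter-Fluor.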
% is scaled to controls: 0 for no effect and ±100 for the full control effect.

CCCCCOC(=O)COc1cc(N2C(=O)C3=C(CCCC3)C2=O)c(F)cc1Cl
inactive: Potency [1] | Potency [2] | Potency [3] | outcome [4] | Potency [5] | Potency [6] | Potency [7] | Potency [8] | Potency (Aromatase (Homo sapiens)) | Potency [9] | Potency [10] | Potency [11] | Potency [12] | Potency [13] | Potency [14] | outcome [15]

Cc1cccc(Oc2ccccc2)c1
inactive: Potency [1] | Potency [2] | Potency [3] | outcome [4] | Potency [5] | Potency [6] | Potency [7] | Potency [8] | Potency [9] | Potency [11] | Potency [12] | Potency [16] | Potency [17] | Potency [18] | Potency [13] | Potency [14] | outcome [15]

C=CC(=O)OCC(C)OCC(C)OCC(C)OC(=O)C=C (stereo unspecified)
active: Potency [1] 38.6 µM | Potency [19] 24.3 µM | Potency [5] 61.7 µM [activator] | Potency (Aromatase (Homo sapiens)) 43.3 µM | Potency [9] 48.6 µM | Potency [14] 15.5 µM
inactive: outcome [4] | Potency [8] | Potency [10] | Potency [11] | Potency [17] | Potency [13]

Oc1ccc2c(c1)OCO2
inactive: Potency [1] | Potency [2] | outcome [4] | Potency [7] | Potency [8] | Potency (Aromatase (Homo sapiens)) | Potency [9] | Potency [11] | Potency [12] | Potency [17] | Potency [18] | Potency [13] | Potency [14] | outcome [15]

NC[C@H]1O[C@H](O[C@H]2[C@H](O)[C@@H](O[C@H]3O[C@H](CO)[C@@H](O)[C@H](N)[C@H]3O)[C@H](N)C[C@@H]2N)[C@H](O)[C@@H](O)[C@@H]1O
inactive and 1.89 µM (active): Potency [1]
inactive: Potency [2] | outcome [4] | Potency [7] | Potency [8] | Potency (Aromatase (Homo sapiens)) | Potency [9] | Potency [11] | Potency [12] | activity change, negative = cytotoxicity [17] -17.2% [at 5.95 µM] | activation [18] 4.43% [at 8.36 µM] | viability change, negative = cytotoxic [13] 7.86% [at 8.36 µM] | activity change, negative = cytotoxicity [14] 5.37% [at 5.95 µM]

CCCCOC(=O)c1ccccc1C(=O)OCC(CC)CCCC (stereo unspecified)
inactive: Potency [1] | Potency [19] | Potency [2] | Potency [5] | Potency [6] | Potency [7] | Potency [8] | Potency (Aromatase (Homo sapiens)) | Potency [11] | Potency [12] | Potency [16] | Potency [17] | Potency [18] | Potency [13] | Potency [14] | outcome [15]

Cn1sccc1=O
inactive: Potency [3] | outcome [4] | Potency [5] | Potency [7] | Potency [8] | Potency (Aromatase (Homo sapiens)) | Potency [10] | Potency [11] | Potency [12] | Potency [16] | Potency [17] | Potency [13] | Potency [14]
active: Potency [1] 30.6 µM | Potency [19] 30.6 µM

CC(C)c1cccc(C(C)C)c1NC(=O)NS(=O)(=O)c1cc(C(C)(C)O)co1
inactive: Potency [1] | Potency [19] | Potency [2] | outcome [4] | Potency [8] | Potency [17] | Potency [13] | Potency [14] | outcome [15]

O=C=NC1CCC(CC2CCC(N=C=O)CC2)CC1 (stereo unspecified)
inactive: Potency [1] | Potency [19] | Potency [2] | outcome [4] | Potency (Aromatase (Homo sapiens)) | Potency [9] | Potency [10] | Potency [11] | Potency [12] | Potency [18] | Potency [13] | Potency [14]

CCCCCOC(=O)c1ccc(O)cc1
active: Potency [3] 62.4 µM [inconclusive] | Potency [5] 55.6 µM [inconclusive] | Potency [6] 17.4 µM
inactive: Potency [1] | Potency [2] | outcome [4] | Potency [8] | Potency [10] | Potency [11] | Potency [12] | Potency [17] | Potency [13] | Potency [14]

CCCCOC(=O)/C=C\C(=O)OCCCC
inactive: Potency [1] | Potency [2] | Potency [3] | outcome [4] | Potency [5] | Potency [6] | Potency [7] | Potency [8] | Potency (Aromatase (Homo sapiens)) | Potency [9] | Potency [11] | Potency [12] | Potency [13] | Potency [14]

CC(C(=O)O)c1ccc(C(=O)c2ccccc2)s1 (stereo unspecified)
inactive: Potency [1] | Potency [19] | Potency [3] | outcome [4] | Potency [5] | Potency [8] | Potency (Aromatase (Homo sapiens)) | Potency [9] | Potency [11] | Potency [16] | Potency [17] | Potency [18] | Potency [13] | Potency [14] | outcome [15]

CCC(=O)OC(C)(C)C1CC=C(C)CC1 (stereo unspecified)
inactive: Potency [1] | Potency [19] | Potency [2] | Potency [5] | Potency [7] | Potency [8] | Potency (Aromatase (Homo sapiens)) | Potency [9] | Potency [11] | Potency [12] | Potency [16] | Potency [17] | Potency [14] | outcome [15]

CC(O)C1CCCCC1 (stereo unspecified)
inactive: Potency [1] | Potency [19] | Potency [2] | Potency [8] | Potency (Aromatase (Homo sapiens)) | Potency [9] | Potency [10] | Potency [11] | Potency [12] | Potency [16] | Potency [13] | Potency [14] | outcome [15]

CCCCc1cc2ccccc2c(OCCN(C)C)n1
inactive: Potency [2] | outcome [4] | Potency (Aromatase (Homo sapiens)) | Potency [9] | Potency [10] | Potency [11] | Potency [12] | Potency [16] | Potency [17] | Potency [18] | Potency [13] | Potency [14] | outcome [15]
active: Potency [1] 8.04 µM | Potency [19] 9.02 µM

Cc1ccc(C(C)c2ccc(C)c(C)c2)cc1C
inactive: Potency [1] | Potency [2] | Potency [3] | outcome [4] | Potency [5] | Potency [6] | Potency [7] | Potency [8] | Potency (Aromatase (Homo sapiens)) | Potency [9] | Potency [10] | Potency [11] | Potency [12] | Potency [16] | Potency [17] | Potency [13] | Potency [14] | outcome [15]

CC(C)(C)c1ccc(OCC2CO2)cc1 (stereo unspecified)
inactive: Potency [1] | Potency [2] | Potency [3] | outcome [4] | Potency [5] | Potency [8] | Potency (Aromatase (Homo sapiens)) | Potency [9] | Potency [10] | Potency [11] | Potency [17] | Potency [18] | Potency [13] | Potency [14]
active: Potency [6] 39.4 µM
